PubChem BioAssay AID1259376 (The Scripps Research Institute Molecular Screening Center, 2018)
About 360 (7.7%) of roughly 4,700 compounds were called active.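 The calls were made as follows: active = inhibition above a cutoff derived from the DMSO control wells (cut at about 30% in these data); inactive = the rest.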 These entries were drawn from the full list.

Test: AlphaScreen optical interference compounds, counter-screen for MITF inhibitor project, biochemical, triplicate (AID 1259376)
Settings: LysRS AlphaScreen counterscreen, signal interference, at 2.6 µM, active compounds read high

Row | Structure (SMILES) | inhibition
1 | Cc1cc(S(=O)(=O)Nc2ccc3c(c2)OCCO3)ccc1-n1cnnn1 | 14% (inactive)
2 | CC[C@@H]1NC(=O)[C@H]2CN(C(=O)NCc3ccccc3)CCN2C1=O | 2.23% (inactive)
3 | O=c1c2ccccc2ncn1CCCCOc1ccccc1F | 7.91% (inactive)
4 | Cc1cc(C(C)(C)C)ccc1OCCN1CCNCC1 | -9.28% (inactive)
5 | Cc1ccc(C)c(OCCN2CCOCC2)c1C | 17.5% (inactive)
6 | Cc1ccc(NC(=O)COC(=O)CCC(=O)Nc2sc3c(c2C(N)=O)CCC3)cc1F | 6.94% (inactive)
7 | COc1cccc(/C=C(\C#N)c2nc3ccccc3[nH]2)c1OCc1ccc(Cl)cc1Cl | 0.18% (inactive)
8 | CN(C)c1cccc(Nc2ccc(-c3cccc(C=O)c3)cn2)c1 | 73.1% (active)
9 | Cn1c(-c2ccc(F)cc2)cnc1NCc1cccnc1 | -4.79% (inactive)
10 | COc1cc(N2CCOCC2)ccc1Nc1cc(Nc2ccccc2-n2cccn2)c(C(F)(F)F)cn1 | 8.51% (inactive)
11 | CCN1CCN(CC(=O)N/N=C/c2cccc(Cl)c2)CC1 | 3.65% (inactive)
12 | CC(C)(C)n1nnnc1C(c1ccc2ncccc2c1)N1CCSCC1 (centres undefined) | 30.7% (active)
13 | COc1ccc(CN2CCN(Cc3cc(OC)c(OC)c(OC)c3)CC2)cc1 | 14.7% (inactive)
14 | O=C(c1cccs1)N1CCC(N2CCN(Cc3ccccc3)CC2)CC1 | -5.37% (inactive)
15 | Cn1c(=O)oc2cc(S(=O)(=O)N3CCC(C(=O)NC(C)(C)C)CC3)ccc21 | 0.26% (inactive)
16 | Cc1ccc(C)n1C(Cc1ccccc1)C(=O)O (centres undefined) | -2% (inactive)
17 | COC(=O)C(C)CN1CCN(Cc2ccc3c(c2)OCO3)CC1 (centres undefined) | 13.8% (inactive)
18 | CCC(C)c1ccccc1NC(=O)CN(C)CC(=O)Nc1ccccc1SC (centres undefined) | 3.28% (inactive)
19 | CN(CCc1ccccn1)CC(=O)N1CCc2ccccc21 | -7.9% (inactive)
20 | CCN1CCN(CCOc2ccc(-c3ccccc3)cc2)CC1 | 9.15% (inactive)
21 | CC1CN(CCOc2ccccc2[N+](=O)[O-])CC(C)O1 (centres undefined) | 13.4% (inactive)
22 | CCOc1ccccc1N1CCN(Cc2cc(OC)c(O)c([N+](=O)[O-])c2)CC1 | 16.9% (inactive)
23 | COc1ccc(-c2nc(Nc3cc(OC)c(OC)c(OC)c3)c3[nH]cnc3n2)cc1 | 16.5% (inactive)
24 | CN(CCC(=O)O)Cc1cccc(Cl)c1 | -6.2% (inactive)
25 | CC1CCCCC1NC(=O)CSc1nnc(-c2ccncc2)n1CCCN(C)C (centres undefined) | 14.7% (inactive)

Row | Structure (SMILES) | inhibition
26 | C1=CC2CC1CC2CN1CCN(Cc2c[nH]c3ccccc23)CC1 (centres undefined) | 2.75% (inactive)
27 | c1ccc(CCCCNc2nccc(Nc3ccncn3)n2)cc1 | 9.16% (inactive)
28 | COc1ccc(CNCC2CN(CC(C)C)CCO2)cc1 (centres undefined) | 10.1% (inactive)
29 | CCCCCCOC(=O)c1cc(C(=O)OCCCCCC)c(C)nc1C | -5.97% (inactive)
30 | CCN(C(=O)Cc1nc(N)n[nH]1)C1(C(=O)Nc2ccc(C)cc2)CCCCC1 | 101% (active)
31 | COCc1nc2ccccc2n1CCc1noc(-c2ccco2)n1 | -8.54% (inactive)
32 | CCCS(=O)(=O)N1CCN(C(C)C)CC1 | 9.53% (inactive)
33 | COc1ccc(OCCn2ccnc2C)cc1 | -3.46% (inactive)
34 | COc1cc(OC)c(OC)cc1CN1CCN(Cc2ccc(F)cc2)CC1 | -4.28% (inactive)
35 | Fc1cccc(Cl)c1Cn1nnc(-c2ccncc2)n1 | 12.8% (inactive)
36 | N#Cc1ccc(OCC(=O)Nc2nc(-c3ccccn3)cs2)cc1 | 100% (active)
37 | CCN(CC)CCN1COc2c(cc(Cl)c3cccnc23)C1 | 100% (active)
38 | O=C(O)C1C2C=CC(O2)C1C(=O)Nc1nccs1 (centres undefined) | 13.2% (inactive)
39 | CCN1CCN(CCCCOc2ccccc2F)CC1 | 6.82% (inactive)
40 | COc1ccc(CN2CCC(C(=O)N3CCN(Cc4ccccc4)CC3)CC2)cc1 | 8.38% (inactive)
41 | COc1ccc(Br)cc1CN1CCN(CCOCCO)CC1 | -5.73% (inactive)
42 | CCc1ccc(OCCCCn2ccnc2)cc1 | 0.71% (inactive)
43 | CCc1cccc(OCCOCCn2ccnc2)c1 | -2.1% (inactive)
44 | CC1CCCC(N2CCN(Cc3ccccc3Cl)CC2)C1 (centres undefined) | -7.94% (inactive)
45 | c1cc2c(cc1CN1CCN(C3CCCC3)CC1)OCO2 | 2.1% (inactive)
46 | O=C(Nc1ccc2c(c1)OCO2)C(c1ccccc1)N(Cc1ccccc1)Cc1ccccc1 (centres undefined) | -2.62% (inactive)
47 | COc1ccc(CN2CCN(Cc3ccccc3OC)CC2)cc1Br | 7.62% (inactive)
48 | Cc1cc(NC(=O)CSc2ccc(-c3ccccn3)nn2)no1 | 93.4% (active)
49 | Clc1cccc(CN2CCN(C3CCCC3)CC2)c1 | 9.81% (inactive)
